Measured values reported in PubChem BioAssay (NCATS).
Inconclusive results are not listed. The source made the active and inactive calls. Calls come from the whole dose curve; as a rule, active = well fitted curve in the direction sought with a large enough effect; inconclusive = small, poorly fitted or top-dose-only effect, or another doubt; inactive = no such curve, though single readings can be large; an effect the other way counts as inactive or inconclusive.

Experiments:
[1] = Quantitative High-Throughput drug screen in 47 multiple myeloma cell lines against the NCATS MIPE library collection: EJM_DSMZ cell viability assay (AID 1918926; note: nearly all actives have a fitted effect of over 30% in size; note: potency is the fitted concentration of half-maximal effect)
How it was run: (§1)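 Primary qHTS used for cherry-picking: cells at 500/well, library compounds for 48 h (37C, 5% CO2), luminescent ATP assay.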

[2] = Quantitative High-Throughput drug screen in 47 multiple myeloma cell lines against the NCATS MIPE library collection: Karpas620_DSMZ cell viability assay (AID 1918959); note: nearly all actives have a fitted effect of over 30% in size; note: potency is the fitted concentration of half-maximal effect
How it was run: (§2)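 Myeloma cell lines, 500 cells per well, exposed to MIPE 4.0 library compounds for 48 h at 37C, 5% CO2. Viability from ATP by CellTiter-Glo luminescence; normalised to DMSO (100%) and media-only (0%) wells.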

[3] = Quantitative High-Throughput drug screen in 47 multiple myeloma cell lines against the NCATS MIPE library collection: KMM1_JCRB cell viability assay (AID 1918960); note: nearly all actives have a fitted effect of over 30% in size; note: potency is the fitted concentration of half-maximal effect;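 for viability (% of DMSO): 100% = DMSO-treated cells and 0% = medium-only wells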
How it was run: (§3)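 Here, 48 h treatment with MIPE 4.0 agents at 37 °C preceded an ATP luminescence read. Plating density was 500 cells per well.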

[4] = Quantitative High-Throughput drug screen in 47 multiple myeloma cell lines against the NCATS MIPE library collection: H1112_PLB cell viability assay (AID 1918967; note: nearly all actives have a fitted effect of over 30% in size; note: potency is the fitted concentration of half-maximal effect)
How it was run: as §1

[5] = Quantitative High-Throughput drug screen in 47 multiple myeloma cell lines against the NCATS MIPE library collection: Karpas25_ECACC cell viability assay (AID 1918968; note: potency is the fitted concentration of half-maximal effect; nearly all actives have a fitted effect of over 35% in size)
How it was run: as §1

[6] = Quantitative High-Throughput drug screen in 47 multiple myeloma cell lines against the NCATS MIPE library collection: KMS12PE_JCRB cell viability assay (AID 1918972); note: nearly all actives have a fitted effect of over 30% in size; note: potency is the fitted concentration of half-maximal effect
How it was run: as §2

[7] = Quantitative High-Throughput drug screen in 47 multiple myeloma cell lines against the NCATS MIPE library collection: ARD_JJKsccE7 cell viability assay (AID 1918929; note: potency is the fitted concentration of half-maximal effect)
How it was run: as §1

[8] = Quantitative High-Throughput drug screen in 47 multiple myeloma cell lines against the NCATS MIPE library collection: JIM3_ECACC cell viability assay (AID 1918963; note: nearly all actives have a fitted effect of over 35% in size; note: potency is the fitted concentration of half-maximal effect)
How it was run: as §2

[9] = Quantitative High-Throughput drug screen in 47 multiple myeloma cell lines against the NCATS MIPE library collection: JIM1_ECACC cell viability assay (AID 1918964; note: potency is the fitted concentration of half-maximal effect)
How it was run: as §1

[10] = Quantitative High-Throughput drug screen in 47 multiple myeloma cell lines against the NCATS MIPE library collection: INA6_PLB cell viability assay (AID 1918965; note: potency is the fitted concentration of half-maximal effect; nearly all actives have a fitted effect of over 55% in size)
How it was run: as §2

[11] = Quantitative High-Throughput drug screen in 47 multiple myeloma cell lines against the NCATS MIPE library collection: KMS12BM_JCRB cell viability assay (AID 1918971); note: nearly all actives have a fitted effect of over 35% in size; note: potency is the fitted concentration of half-maximal effect
How it was run: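 Approved and investigational drugs from MIPE 4.0 were added by pin tool to 500 cells per well. After 48 hours at 37C, ATP-based CellTiter-Glo luminescence indicated remaining viability.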

[12] = Quantitative High-Throughput drug screen in 47 multiple myeloma cell lines against the NCATS MIPE library collection: AMO1_DSMZ cell viability assay (AID 1918927; note: nearly all actives have a fitted effect of over 30% in size; note: potency is the fitted concentration of half-maximal effect)
How it was run: as §1

[13] = Quantitative High-Throughput drug screen in 47 multiple myeloma cell lines against the NCATS MIPE library collection: ARP1_JJKsccF8 cell viability assay (AID 1918928; note: nearly all actives have a fitted effect of over 40% in size; note: potency is the fitted concentration of half-maximal effect)
How it was run: as §3

[14] = Quantitative High-Throughput drug screen in 47 multiple myeloma cell lines against the NCATS MIPE library collection: KMS27_JCRB cell viability assay (AID 1918970); note: nearly all actives have a fitted effect of over 30% in size; note: potency is the fitted concentration of half-maximal effect
How it was run: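 ATP-based viability (CellTiter-Glo luminescence) is measured in cells treated 48 h with approved and investigational drugs at 37 °C. Controls are DMSO-only wells for full viability and media-only wells for none.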

[15] = Quantitative High-Throughput drug screen in 47 multiple myeloma cell lines against the NCATS MIPE library collection: KMS20_JCRB cell viability assay (AID 1918973); note: nearly all actives have a fitted effect of over 45% in size; note: potency is the fitted concentration of half-maximal effect
How it was run: as §1

[16] = Quantitative High-Throughput drug screen in 47 multiple myeloma cell lines against the NCATS MIPE library collection: KHM11_PLB cell viability assay (AID 1918962); note: nearly all actives have a fitted effect of over 35% in size; note: potency is the fitted concentration of half-maximal effect
How it was run: as §2

[17] = Quantitative High-Throughput drug screen in 47 multiple myeloma cell lines against the NCATS MIPE library collection: JJN3_DSMZ cell viability assay (AID 1918966; note: nearly all actives have a fitted effect of over 50% in size; note: potency is the fitted concentration of half-maximal effect)
How it was run: as §1

[18] = Quantitative High-Throughput drug screen in 47 multiple myeloma cell lines against the NCATS MIPE library collection: Karpas417_ECACC cell viability assay (AID 1918961); conditions: Karpas417 myeloma viability, CellTiter-Glo ATP luminescence, 48 h; viability (% of DMSO): at 45.8 µM (top of the series)
How it was run: as §2

O=c1cc(-c2ccccc2)oc2cc(O)c(O)c(O)c12
active: Potency [4] 20.9 µM | Potency [5] 20.9 µM
inactive: Potency [1] | Potency [2] | Potency [3] | Potency [6]

COc1cc(N2CCC(N3CCN(C)CC3)CC2)ccc1Nc1ncnc(Nc2ccccc2S(=O)(=O)C(C)C)n1
active: Potency [8] 5.26 µM | Potency [10] 14.8 µM | Potency [11] 23.5 µM
inactive: Potency [7] | Potency [9] | Potency [6]

O=C(O)c1ccc(-c2c[nH]c3ncc(-c4ccccc4)cc23)cc1C1CCCC1
active: Potency [12] 2.96 µM | Potency [7] 0.935 µM
inactive: Potency [1] | Potency [13] | Potency [2] | Potency [3] | Potency [6]

CCn1c(C(=O)N(C2CC2)C2CC2)cc2c3c(ncn3C)c(Nc3cc(C)n(C)n3)nc21
inactive: Potency [12] | Potency [2] | Potency [14] | Potency [11]
active: Potency [8] 18.7 µM | Potency [10] 16.6 µM | Potency [4] 18.7 µM | Potency [6] 11.8 µM | Potency [15] 16.6 µM

c1ccc2c(-c3cnn4cc(-c5ccc(N6CCNCC6)cc5)cnc34)ccnc2c1
active: Potency [1] 11.8 µM | Potency [10] 2.35 µM | Potency [4] 3.32 µM | Potency [11] 14.8 µM

O=C(O)C(O)Cc1ccc(O)c(O)c1 (stereo not drawn)
inactive: Potency [12] | Potency [7] | Potency [2] | Potency [8] | Potency [9] | Potency [14] | Potency [6]
active: Potency [1] 23.5 µM

COc1cccc([C@@H](C)NCCCc2ccccc2Cl)c1
inactive: Potency [1] | Potency [13] | Potency [16] | Potency [8] | Potency [17] | Potency [11]

NC1=N[C@@]2(c3cc(NC(=O)c4ccc(F)cn4)ccc3F)COC[C@@H]2CS1
inactive: Potency [8] | Potency [11]
active: Potency [12] 2.64 µM | Potency [2] 0.418 µM | Potency [3] 3.32 µM | viability (% of DMSO) [18] 105% | Potency [16] 13.2 µM | Potency [9] 0.935 µM | Potency [10] 14.8 µM | Potency [4] 10.5 µM | Potency [5] 14.8 µM | Potency [14] 0.264 µM | Potency [6] 1.05 µM

Clc1ccc(COC(Cn2ccnc2)c2ccc(Cl)cc2Cl)cc1 (stereo not drawn)
active: Potency [12] 23.5 µM | Potency [3] 20.9 µM | Potency [10] 20.9 µM | Potency [6] 23.5 µM

N#CC1(c2ccc(NC(=O)c3cccnc3NCc3ccncc3)cc2)CCCC1
active: Potency [10] 18.7 µM | Potency [11] 23.5 µM | Potency [6] 0.469 µM
inactive: Potency [1] | Potency [12] | Potency [7] | Potency [2] | Potency [3] | Potency [16] | Potency [8] | Potency [9] | Potency [4] | Potency [14]

CC(C)C[C@H](CC(=O)O)C(=O)N[C@@H](Cc1c[nH]c2ccccc12)C(=O)N[C@@H](C)c1ccccc1
inactive: Potency [1] | Potency [12] | Potency [13] | Potency [2] | Potency [3] | Potency [16] | Potency [8] | Potency [4] | Potency [6] | Potency [15]

c1cc(-c2sc(-c3ccncc3)c(-c3ccncc3)c2-c2ccncc2)ccn1
inactive: Potency [13] | Potency [2]
active: Potency [10] 18.7 µM | Potency [17] 16.6 µM | Potency [14] 3.32 µM | Potency [6] 2.96 µM

COC1CCC(N(C(=O)C2CCC(C)CC2)c2cc(C3=CCCCC3)sc2C(=O)O)CC1 (stereo not drawn)
inactive: Potency [7] | Potency [2] | Potency [3] | Potency [9] | Potency [14] | Potency [6] | Potency [15]
active: Potency [10] 23.5 µM

O=C1Nc2ccc(Cl)cc2C(C#CC2CC2)(C(F)(F)F)O1 (stereo not drawn)
active: Potency [10] 20.9 µM | Potency [5] 20.9 µM | Potency [11] 23.5 µM | Potency [15] 20.9 µM

CC(=O)OC1C(C)OC(Oc2c(-c3ccc(O)cc3)oc3cc(O)cc(O)c3c2=O)C(O)C1OC(C)=O (stereo not drawn)
inactive: Potency [16] | Potency [8] | Potency [4]
active: Potency [10] 9.35 µM | Potency [15] 11.8 µM

CC=CCC(C)C(O)C1C(=O)NC(CC)C(=O)N(C)CC(=O)N(C)C(CC(C)C)C(=O)NC(C(C)C)C(=O)N(C)C(CC(C)C)C(=O)NC(C)C(=O)NC(C)C(=O)N(C)C(CC(C)C)C(=O)N(C)C(CC(C)C)C(=O)N(C)C(C(C)C)C(=O)N1C (stereo not drawn)
inactive: Potency [3]

CCOc1ccc(Nc2nc(-c3c(C)nc4ccccn34)cs2)cc1
inactive: Potency [8] | Potency [15]
active: Potency [12] 0.001 µM | Potency [13] 0.003 µM | Potency [2] 0.0015 µM | Potency [3] 0.001 µM | Potency [16] 0.0743 µM | Potency [10] 0.0026 µM | Potency [17] 5.26 µM | Potency [11] 0.0066 µM | Potency [6] 0.003 µM

CO[C@H]1C[C@@H]2CC[C@@H](C)[C@@](O)(O2)C(=O)C(=O)N2CCCC[C@@H]2C(=O)O[C@H]([C@H](C)C[C@@H]2CC[C@H](OCCO)[C@H](OC)C2)CC(=O)[C@H](C)C=C(C)[C@@H](O)[C@@H](OC)C(=O)[C@H](C)C[C@H](C)C=CC=CC=C1C
inactive: Potency [16] | Potency [4]
active: Potency [17] 6.62 µM | Potency [5] 1.05 µM | Potency [14] 4.18 µM | Potency [11] 4.18 µM | Potency [15] 3.72 µM
